Measurements from PubChem BioAssay (NCATS).
Records with an inconclusive call do not appear. A number with no mark means an inactive call. Calls of active or inactive are those of the source. Calls follow the shape of the dose curve; as a rule, active = well fitted cell-killing curve with a large enough effect; inconclusive = small, poorly fitted or top-dose-only effect, or effect the other way; inactive = flat fitted curve, though single readings scatter.

Test system: CAOV3
Assay: Primary qHTS to identify gynecologic anti-cancer compounds using libraries of approved drugs and bioactive compounds (AID 1345084); also: nearly all actives have a fitted effect of over 55% in size
Details: Gynecologic cancer cell panel viability, ATPlite luminescence, 48 h; series mostly up to 57.5 µM; activity change, negative = cytotoxicity: at the top concentration
Excerpt: National Center for Advancing Translational Sciences [NCATS] Assay Overview: Chemotherapeutic drug responses vary from cancer to cancer and from patient to patient. These variations could be caused by a number of factors including patient genomic background, tumor mutations, tumor heterogeneity, and aspects of drug treatment. Chemotherapeutic drug resistance is also a common issue and can lead to ineffective treatment and patient death. Here we have profiled the cell killing effects of thousands of compounds to characterize the responses in three gynecological cancers, identify cancer-selective compounds, and understand the diversity of responses to these compounds from pan-cancer suppressors to single cell line selective compounds. In this assay, we screened a 7,914 compound drug library that included approved drug and bioactive compounds in six ovarian, three cervical, and […] placental cancer cell lines using the ATPlite assay for cell viability. […] The cervical cancer cell lines included HeLa, Ca Ski, and C-33 A. The placental cancer cell lines included JEG-3. HEK 293T cells were used as the control cell line to determine the selectivity index. ATPlite is a luminescence based assay reliant on the conversion of a luciferase substrate to light in the presence of ATP. As a cytotoxic compound will suppress growth and decrease the number of cells, the concentration of ATP will decrease, and less light signal will be detected in the well.
Assay Protocol Summary: 1,000 cells in 4 uL of media were dispensed into white, solid bottom 1536-well plates using a Multidrop Combi (Thermo Scientific). The Assay plates were incubated for 16 hours at 37 C with 5% CO2 in assay plates, followed by the addition of 23 nL of DMSO or drug dissolved in DMSO. Each compound was assayed in five concentrations (0.092, 0.46, 2.3, 11.5, and 57.5 uM), using the automated Wako 1536 Pin Tool workstation and incubated at 37 C with 5% CO2 48 hours. 4 uL of ATPlite, the ATP monitoring reagent, was then added to the each well of the assay plates using the Multidrop Combi reagent dispenser followed by incubation for 15 minutes at room temperature. The resulting luminescence was measured using the ViewLux plate reader.
% is scaled to controls: 0 for no effect and ±100 for the full control effect.

| SMILES | activity change, negative = cytotoxicity | Potency |
| --- | --- | --- |
| C1=C2CCCN[C@H]2[C@@H]2C[C@H]1[C@H]1CCCCN1C2 | -3.91% |  |
| CC(N)Cc1c[nH]c2ccccc12 (stereo not given) | 5.1% |  |
| CC(CCc1ccc(O)cc1)O[C@@H]1O[C@H](CO[C@H]2OC[C@](O)(CO)[C@H]2O)[C@@H](O)[C@H](O)[C@H]1O (stereo not given in full) | -5.12% [at 25.3 µM] |  |
| CC[C@H]1CN2CC[C@H]1C[C@@H]2[C@@H](O)c1ccnc2ccc(OC)cc12 | 2.21% [at 38.5 µM] |  |
| CCC(C)(C#N)O[C@@H]1O[C@H](CO)[C@@H](O)[C@H](O)[C@H]1O (stereo not given in full) | 4.46% |  |
| CC1=C2C[C@H]3[C@@H](CC=C4C[C@@H](O)CC[C@@]43C)[C@@H]2CC[C@]12O[C@@H]1C[C@H](C)CN[C@H]1[C@H]2C | 11.5% |  |
| OCCCCC#Cc1cncc(OC[C@@H]2CCN2)c1 | 13.4% |  |
| Cc1cc(C(=O)CN2CCCC2)c(C)n1-c1ccc(F)cc1 |  | inactive |
| COc1ccccc1CN[C@H]1C2CCN(CC2)[C@H]1C(c1ccccc1)c1ccccc1 | 2.37% |  |
| CC(C)(O)[C@H]1O[C@H]2CC[C@@]3(C)[C@@](O)(CC[C@H]4Cc5c([nH]c6ccccc56)[C@@]43C)C2=CC1=O | 22.3% [at 25.3 µM] |  |
| C=C1[C@@H]2CC[C@@]3(C)[C@H](c4ccoc4)OC(=O)C[C@]13O[C@H]1CC(=O)C(C)(C)[C@H](C(OC(C)=O)C(=O)OC)[C@]12C (stereo not given in full) | 4.91% [at 25.3 µM] |  |
| CC[C@H]1CN2CC[C@H]1C[C@H]2[C@H](O)c1ccnc2ccc(OC)cc12 | 3.19% [at 38.5 µM] |  |
| O=C(O)c1ccnc2cc(C(OCCN3CCCCC3)c3ccccc3Cl)[nH]c12 (stereo not given) | -0.446% |  |
| Oc1ccc2c3c1O[C@H]1[C@H](N(CCCl)CCCl)CC[C@@]4(O)[C@@H](C2)N(CC2CC2)CC[C@]314 | 11.9% [at 11.6 µM] |  |
| COc1cc(CCNCc2ccccc2O)c(OC)cc1C#N | -2.77% |  |
| Cc1cn(C[C@H](N)C(=O)O)c(=O)n(Cc2cc(-c3ccccc3)sc2C(=O)O)c1=O | 11.3% |  |
| CCCCCCn1c(=O)c(C(=O)Nc2ccc(C(=O)OCCC)cc2)c(O)c2ccccc21 | 20.9% [at 11.6 µM] |  |
| COC1CC(O[C@H]2CC[C@@]3(C)C(=CCC4C3C(O)[C@@H](O)[C@]3(C)[C@@H](C(C)=O)CC[C@]43O)C2)OC(C)C1OC1CC(OC)C(OC2OC(C)C(O)C(O)C2O)C(C)O1 (stereo not given in full) | -3.8% [at 11.6 µM] |  |
| C[C@@]12C[C@@H](c3ccoc3)OC(=O)C1CC[C@]1(C)[C@H]2[C@H]2C=C[C@]1(O)C(=O)O2 (stereo not given in full) | 17.4% [at 38.5 µM] |  |
| COC1=CC(=O)O[C@@H](/C=C/c2ccccc2)C1 | -6.79% |  |

| SMILES | activity change, negative = cytotoxicity | Potency |
| --- | --- | --- |
| CC1C/C=C/C(O)C(O)CC/C=C/c2cc(O)cc(O)c2C(=O)O1 (stereo not given) | -0.697% [at 38.5 µM] |  |
| C[C@]12CC[C@H]3[C@@H]([C@H](O)CC4=CC(=O)CC[C@@]43C)[C@@H]1CC[C@@H]2O | 6.85% |  |
| OC1(c2ccc(Cl)cc2)c2ccccc2C2=NCCN21 (stereo not given) | 1.08% |  |
| CCN1CC2(COC)C3[C@@H](OC)C4C1C3(C1C[C@]3(O)[C@H](OC(=O)c5ccccc5)C1[C@]4(OC(C)=O)[C@@H](O)[C@@H]3OC)[C@H](OC)C[C@H]2O (stereo not given in full) | 8.98% |  |
| COC(=O)C12C(=O)C(C)(O)C(=O)C1(C)C(C)=CC1C34CCC(OC3=O)C(C)(CO)C4CCC12C (stereo not given) | 6.19% [at 25.3 µM] |  |
| Cc1cccc(NC(=O)N[C@@H]2N=C(c3ccccc3)c3ccccc3N(C)C2=O)c1 | 8.36% |  |
| CCOc1ccccc1-n1c(C(C)N2CCN(C(=O)COc3ccc(Cl)cc3)CC2)nc2ccccc2c1=O (stereo not given) | -1.79% |  |
| CCN1C[C@]2(COC(=O)c3ccccc3N3C(=O)C[C@H](C)C3=O)CC[C@H](OC)[C@@]34[C@@H]5C[C@H]6[C@H](OC)[C@@H]5[C@](O)(C[C@@H]6OC)[C@](O)([C@@H](OC)[C@H]23)[C@@H]14 | 13.8% |  |
| O=C(N1CCOCC1)N1CCN(c2ccc(Cl)cc2)CC1 | 22% |  |
| CCCCCOc1cc2c(cc1-c1cc(/C=C/C(=O)O)ccc1O)C(C)(C)CCC2(C)C | 25.8% |  |
| COC1CC(=O)C23C(=O)NC(CC(C)C)C2C(C)=C(C)C(OO)C3/C=C(\C)CCC(O)C1O (stereo not given) | -11.5% [at 25.3 µM] |  |
| Cc1c(Cl)cccc1S(=O)(=O)Nc1nc(CC(=O)N2CCN(C)CC2)cs1 | 15.6% |  |
| CCCN1CCO[C@H]2c3cc(O)ccc3OC[C@@H]21 | 9.04% |  |
| COCC1OC(=O)c2coc3c2C1(C)C1=C(C3=O)C2CCC(=O)C2(C)CC1O (stereo not given) | 7.87% [at 38.5 µM] |  |
| C=C(C)[C@H]1O[C@H]2CC[C@@]3(C)[C@@](O)(CC[C@H]4[C@@H]5OC(C)(C)[C@H]6C[C@@H]7C(=C)Cc8c(Cl)cc9[nH]c(c5c9c8[C@@]76O)[C@@]43C)[C@]23O[C@@H]3[C@H]1O | -2.52% [at 25.3 µM] |  |
| CCc1[nH]c2ccc(OC)cc2c1CCN(C)C | 21.1% |  |
| CN(C(=O)Cc1ccccc1)C(CN1CCCC1)c1ccccc1 (stereo not given) | 15% |  |
| CCCSP(=O)(OCC)SCCC | 18.6% [at 116 µM] |  |
| C/C=C(\C)C(=O)OC1CC2C(C)(C)OC(=O)CC(OC(C)=O)C2(C)C2CC(OC(=O)C(C)C)C3(C)C(c4ccoc4)CC4OC43C12C (stereo not given) | 0.152% [at 25.3 µM] |  |
| C/C=C(\C)C(=O)OC1C(C)OC(OC2C(C)OC(OC3CCC4(C)C(=CCC5C4CCC4(C)C(C(C)OC6OC(COC7OC(CO)C(O)C(O)C7O)C(O)C(O)C6O)CCC54O)C3)CC2OC)C(O)C1OC (stereo not given) | 12.8% [at 11.6 µM] |  |
